The OligoGym collection

The sequences below were run against KRBA1 (assay: pooled miR-30 sensor sort-seq; sequence = guide strand). Settings: shRNA.
Note: reference of the scale not given here.

Row | Sequence | sensor-assay potency score (higher = more potent)
1 | TTGGCTGCAACTCTGGGTCTTC | -0.346
2 | TTGTCTGCTGTCCAGTTCCTGG | -1.35
3 | TTCTCCAGCTGAGAAACCGGGC | -0.802
4 | TCTTCCATGTCCAAGCTCCAGG | -1.05
5 | TTGTCGGCAGTTTTGATGGGGA | -0.192
6 | TTCACTGTGTGATCTGTGGGGT | 0.493
7 | TCTCCAAACAAGAACTCTGGGA | -0.424
8 | ATTTGATTGAATCTGAGCCAAG | -1.53
9 | TTTGTCGGCAGTTTTGATGGGG | 0.519
10 | TTCTTCACTGTGTGATCTGTGG | -0.539
11 | TAGAGGACAGCAGCTGCTGGGA | -1.32
12 | TCTGAGACCTAGAGTCTCCTGG | -0.0756

The sequences below were run against KRBA2 in the same assay as above. Settings: shRNA.

Row | Sequence | sensor-assay potency score (higher = more potent)
13 | TAAGACAATAACTTCTTTGGTG | 0.507
14 | TTGAGCTCATGAACAACCTGGT | 0.411
15 | TGTGTCTCTGTAGCAATCCTTT | -1.24
16 | TATAAGACAATAACTTCTTTGG | -0.185
17 | ATTGAGCTCATGAACAACCTGG | -0.217
18 | TAACAAGACACTGACCACCTCA | 0.174
19 | TTGCTGTTGTAACTTTTGCTTT | -1.09
20 | TTTAGCTTCTTTAACTTCCTTT | 0.674
21 | TTGCTTTCTACTAACTTTGTTA | 0.0117
22 | TGAACTTGAACTCACCATCGGC | 0.0582

These sequences were tested against KRCC1 in the same assay as above. Settings: shRNA.

Row | Sequence | sensor-assay potency score (higher = more potent)
23 | TTTTTCTGAGAAACAGTCCCTC | -0.167
24 | TTCTGTACTGACATGTACGGTT | -0.0449
25 | TTCTTAGAGACTACATCTCGGC | -0.216
26 | TTAGAGACTACATCTCGGCTTT | 0.863
27 | TTAACCTCTCCTTTGTACCCAC | -0.366
28 | TTTCTTAGAGACTACATCTCGG | -0.234
29 | TTGTTGATTAAAGTTCAGGGGT | -0.113
30 | TTCTTGTTGATTAAAGTTCAGG | -0.822
31 | TTATCTGAGGAGAAGTGCTTGT | 0.253
32 | TTGATGAGTACTGGTACTGTTA | -0.491
33 | TTTCTGTACTGACATGTACGGT | -0.751
34 | TTCTCTTATGCTTAGACCGCTC | -0.386

The sequences below were run against KRI1 in the same assay as above. Settings: shRNA.

Row | Sequence | sensor-assay potency score (higher = more potent)
35 | TTCTGCAGCAAACTGGAGCCGC | -0.837
36 | TTTGTAAAAGTCCCGCTCCTGC | -0.976
37 | TACAGGGGCTTCCTCTTCCTGT | -0.817
38 | TTCTTCAACAAGGAGAGCGTTT | -0.767
